# Assay results: PubChem BioAssay AID784 (The Scripps Research Institute Molecular Screening Center, 2007)
# Among all 30,000 compounds or so, about 130 (0.43%) were called active. This excerpt belongs to a sample that is enriched for actives. Values without a mark were called inactive. Rule as the data show it: active = activation above about 65%; inactive = the rest.
# Biological target: Lysosomal acid glucosylceramidase (Homo sapiens) (UniProt P04062)
# Assay: GBA activity enhancers in patient fibroblasts, primary screen, cell-based (AID 784);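 also: 0% = vehicle wells and 100% = positive control wells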
# Conditions: L444P Gaucher fibroblasts, 4-MU-glucoside fluorescence, 3 days; at 10 µM; stronger effect = higher value
# Sequence of Lysosomal acid glucosylceramidase (Homo sapiens) (P04062 whole entry L483P): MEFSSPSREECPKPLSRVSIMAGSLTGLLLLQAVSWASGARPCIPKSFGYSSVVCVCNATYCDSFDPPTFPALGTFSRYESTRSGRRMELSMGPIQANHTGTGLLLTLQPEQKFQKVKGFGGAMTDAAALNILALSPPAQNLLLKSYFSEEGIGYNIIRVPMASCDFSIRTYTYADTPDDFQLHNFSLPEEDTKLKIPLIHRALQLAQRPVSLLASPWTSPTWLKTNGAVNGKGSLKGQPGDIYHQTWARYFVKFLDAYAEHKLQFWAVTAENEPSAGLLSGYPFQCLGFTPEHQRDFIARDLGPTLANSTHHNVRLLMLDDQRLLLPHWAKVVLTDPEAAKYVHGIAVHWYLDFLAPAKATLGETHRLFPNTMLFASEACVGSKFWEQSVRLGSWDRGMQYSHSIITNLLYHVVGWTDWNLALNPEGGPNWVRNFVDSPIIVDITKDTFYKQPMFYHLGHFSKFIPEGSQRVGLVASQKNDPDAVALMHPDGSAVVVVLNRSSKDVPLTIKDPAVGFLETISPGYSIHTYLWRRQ
row,SMILES,activation
1,CCc1cc(=O)oc2cc(C)cc(OC(C)C(=O)O)c12 (stereo unspecified),12.8%
2,Cc1c(NC(=O)Nc2ccccc2Cl)sc(=S)n1C,-15.8%
3,CCn1c(SCC(=O)NCC2CCCO2)nc2cc(S(=O)(=O)N3CCCCC3)ccc21 (stereo unspecified),-14.9%
4,COc1ccc(-c2nnc(SC(C)C#N)o2)cc1 (stereo unspecified),-2.02%
5,O=[n+]1c2c(n([O-])c3cc(Br)ccc31)CCC2,30.8%
6,Cn1nc(-c2ccc(N3CCOCC3)c(NC(=O)c3ccccc3)c2)c2ccccc2c1=O,-54.8%
7,O=C(c1c(Cl)nc2sccn12)N1CCCc2ccccc21,-24.6%
8,OC(COc1ccccc1)Cn1cc(Br)cn1 (stereo unspecified),-62.4%
9,Cc1ccc(NC(=O)CN2CCC3(O)CCCCC3C2c2ccc3c(c2)OCO3)c(C)c1 (stereo unspecified),-20.4%
10,CC(=O)c1cnc(Nc2nc(C)c3cc(C)ccc3n2)nc1C,13.5%
11,CC12C(=O)N(n3cnnc3)C(=O)C1C1C=CC2C1 (stereo unspecified),-8.37%
12,CCOC(=O)C1CCCN(C(=O)c2cncc(Br)c2)C1 (stereo unspecified),-20.7%
13,Cc1ccc(S(=O)(=O)N2CCN(C(=O)CCC(=O)NC3CCCc4ccccc43)CC2)cc1 (stereo unspecified),-7.53%
14,CCOC(=O)CC1C(=O)NCCN1C(=O)COc1ccc(Br)cc1C (stereo unspecified),-21.1%
15,Cn1c(=O)n(C)c(=O)n(CC(=O)N2CCCCC2)c1=O,-12.6%
16,CN1CCN(S(=O)(=O)c2ccc(NC(=O)c3ccco3)cc2)CC1,-8.04%
17,O=C(CN1C2CCC1CC(NC(=O)C1CC1)C2)NCc1ccccc1 (stereo unspecified),-20%
18,CCN(CC(=O)NC(C)C)C(=O)CCNC(=O)c1ccc(Cl)cc1,21%
19,CCC(c1nnnn1Cc1ccccc1)N(Cc1cc2cc(OC)ccc2[nH]c1=O)CC1CCCO1 (stereo unspecified),-25.6%
20,CCn1c2c(c3ccc(OC)cc31)CCCC2=O,-2.82%
21,C=CCn1cnc2scc(-c3ccccc3)c2c1=O,-7.71%
22,CCOC(=O)c1ccccc1NC(=O)CC1Nc2ccccc2NC1=O (stereo unspecified),-13.8%
23,COc1cccc(N(CC(=O)Nc2cccc(N(C)S(C)(=O)=O)c2)S(C)(=O)=O)c1,-7.1%

row,SMILES,activation
1,Cc1cc(C)c2nc(N3CCCC3)c(C#N)cc2c1,18.1%
2,Cc1nnc(SCC(=O)N2CCc3ccccc32)n1-c1ccccc1,-18.6%
3,Cc1ccc(-c2nc(COC(=O)c3c(C)noc3C)cs2)cc1,4.07%
4,Fc1ccccc1CCNc1nnnn1-c1ccccc1,-5.46%
5,O=C(COc1ncnc2ccccc12)NC(=O)NCc1ccccc1,-9.58%
6,CCN(C(=O)CSc1ncn[nH]1)c1cccc2ccccc12,4.77%
7,C=CCn1c(N)c(C(=O)OCC(C)C)c2nc3ccccc3nc21,-9.15%
8,CCN(CC)S(=O)(=O)c1cccc(C(=O)Nc2ccccc2)c1,-3.99%
9,CCOc1ccccc1-n1c(SCC(=O)N2CCCC2)nnc1-c1ccoc1C,0.64%
10,CCOC(=O)C1(c2ccccc2)NC(c2ccc(N(C)C)cc2)C2C(=O)N(C)C(=O)C21 (stereo unspecified),-22.4%
11,O=C(Cn1nnc(-c2ccccc2)n1)NCc1ccccc1,-40%
12,CNC(=O)C1CC(=O)N(Cc2ccc3c(c2)OCO3)C(=Nc2ccc(F)cc2)S1 (stereo unspecified),-16.6%
13,CC1CC(c2ccccc2)n2nc(NC(=O)c3cccs3)nc2N1 (stereo unspecified),-23.6%
14,COCCn1nnnc1CN1CCC(NC(=O)Nc2cccc(OC)c2)CC1,2.44%
15,Cc1cc(C)nc(SCc2nnc(SCC(=O)OC3CCCCC3)o2)n1,-16%
16,Cc1cccc(NC(=O)COc2ccc(Br)cc2C)n1,7.05%
17,CC(=O)Nc1cccc(NC(=O)c2c(-c3ccccc3)noc2C)c1,-9.69%
18,CCOCCCNS(=O)(=O)Cc1ccccc1,6.43%
19,CCOc1ccc(N2C(=O)CC(N(O)c3ccccc3)C2=O)cc1 (stereo unspecified),20.8%
20,COCCCNC(=O)c1c(F)c(F)c(F)c(F)c1F,-31.9%
21,O=C(Nc1ccc(S(=O)(=O)N2CCCC2)cc1Cl)C1=COCCO1,22.5%
22,Cc1ccc(OCCCC(=O)N2CCOCC2)c(C)c1,9.81%
23,O=C(NCc1cccnc1)c1cn(-c2ccccc2)nc1-c1cccs1,-15.4%
